# Results published in PubChem BioAssay AID588342 (National Center for Advancing Translational Sciences (NCATS), 2011).
# The campaign covered roughly 360,000 compounds. About 25,000 (6.9%) were called active. Roughly 9% stayed inconclusive and do not appear here. The entries come from a sample that favours actives as a whole. A number with no mark means an inactive call. The call rests on the fitted dose curve; in most records, active means well fitted inhibition curve with a large enough effect; inconclusive means small, poorly fitted or top-dose-only effect; inactive means flat fitted curve, though single readings scatter.
# Molecular target: Luciferin 4-monooxygenase (Photinus pyralis) (UniProt P08659)
# Sequence (P08659 whole entry, looked up): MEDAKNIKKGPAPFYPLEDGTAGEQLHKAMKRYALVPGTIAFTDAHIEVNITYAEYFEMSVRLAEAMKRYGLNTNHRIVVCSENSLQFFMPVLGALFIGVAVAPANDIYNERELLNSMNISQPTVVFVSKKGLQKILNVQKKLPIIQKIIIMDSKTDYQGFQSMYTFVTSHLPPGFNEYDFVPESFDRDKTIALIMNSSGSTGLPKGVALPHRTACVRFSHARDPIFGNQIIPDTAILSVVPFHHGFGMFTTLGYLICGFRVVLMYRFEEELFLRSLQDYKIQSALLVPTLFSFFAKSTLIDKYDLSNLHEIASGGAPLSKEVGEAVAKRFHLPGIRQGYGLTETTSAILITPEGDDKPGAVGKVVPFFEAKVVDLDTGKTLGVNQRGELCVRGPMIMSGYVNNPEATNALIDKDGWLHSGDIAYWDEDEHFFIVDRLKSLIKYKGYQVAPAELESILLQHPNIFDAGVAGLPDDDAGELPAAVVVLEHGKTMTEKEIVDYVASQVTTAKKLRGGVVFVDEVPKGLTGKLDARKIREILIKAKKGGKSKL
# Test: qHTS profiling assay for firefly luciferase inhibitor/activator using purifed enzyme and Km concentrations of substrates (counterscreen for miR-21 project); further: nearly all actives have a fitted effect of over 55% in size;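 on activity change, negative = inhibition: plate controls were vehicle for no effect and reference inhibitor for full effect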
# Settings: purified FLuc, luminescence inhibition; series mostly up to 57.5 µM; activity change, negative = inhibition: at the top concentration
# In short: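 Purified P. pyralis luciferase (10nM final) with 10uM D-luciferin and 10uM ATP (Km levels) in 50mM Tris acetate pH 7.5, 10mM Mg acetate, 0.01% Tween-20, 0.05% BSA; qHTS 6-point titration, ~60 µM downward; luminescence read.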
# Potency means the concentration at half of the fitted maximal effect.
Compound,"activity change, negative = inhibition [%]",Potency
Cc1cccc(Nc2ccccc2C(=O)NCc2ccco2)c1C,3.31,–
O=C(/C=C/c1ccc(Cl)cc1)N1CCN(c2ccccc2[N+](=O)[O-])CC1,2.35,–
Cc1ccc2occ(/C=N/NC(=O)c3ccccc3C)c(=O)c2c1,-16.4,–
CCc1ccccc1NC(=O)c1ccc2nc(CCc3ccccc3)oc2c1,-22.5,–
Cc1ccc(-c2noc(CSc3nnc(-c4cccs4)n3C)n2)cc1,-21.4,–
COCCNC(=O)NC(=O)COC(=O)C1(c2ccc(Cl)cc2)CC1,-1.43,–
COc1ccc(NC(=O)CN(C)C(=O)/C=C/c2cn(Cc3ccccc3)nc2-c2cccnc2)cc1,-3.23,–
Cc1ccc(S(=O)(=O)N2CCCCC2)cc1NC(=O)[C@@H]1CCCN1C(=O)c1cccs1,0.451,–
COc1ccc(/C=C/c2noc(-c3ccccc3OC(C)=O)n2)cc1,–,15.1 µM (active)
COc1ccc(C(=O)/C=C/c2cccnc2)c(OC)c1,–,19 µM (active)
Cc1ccnc(NC(=O)c2ccc(NC(=O)c3ccco3)cc2)c1,–,10.7 µM (active)
CCCn1c(=N)n(CC(O)COc2ccccc2OC)c2ccccc21 (configuration not stated),0.404,–
Cc1ccc(-c2nc3ccccc3[nH]2)cc1N,–,2.39 µM (active)
Cc1ccc2cccc(NC(=O)c3cccc4ccccc34)c2n1,-2.45,–
CCC(=O)N1CCc2cc(S(=O)(=O)NC(C(=O)Nc3ccc(C(C)=O)cc3)C(C)C)ccc21 (configuration not stated),3.87,–
CCCCN1CC(c2nc3ccccc3n2CCCCOc2ccc(C)cc2C)CC1=O (configuration not stated),-1.5,–
NC(=O)COc1ccccc1C(=O)NC12CC3CC(CC(C3)C1)C2,-0.909,–
COc1ccc(C(=O)C[n+]2ccc(C)cc2)cc1,8.37,–
Cc1ccc(C(=O)N/C(=C/c2ccco2)C(=O)NCCc2c[nH]c3ccccc23)cc1C,–,10.7 µM (active)
Cc1cnc(NC(=O)Cn2cnc3c2c(=O)n(C)c(=O)n3C)s1,-0.119,–
COc1ccc(Nc2ncc(C(=O)Nc3cc(C)ccc3OC)c3ccccc23)cc1,7.13,–
COc1cc(/C=N\NC(=O)C2C(=O)NCC2c2ccccc2)cc(OC)c1O (configuration not stated),5.59,–
CCOc1ccc2nc(C(=O)N3CCCC(C)C3)sc2c1 (configuration not stated),–,1.69 µM (active)

Compound,"activity change, negative = inhibition [%]",Potency
Cc1ccc(CNC(=O)CSc2c3c(nc4cc(Cl)ccc24)CCCC3)cc1,3.6,–
O=C(c1ccco1)n1nc(-c2ccc(Cl)cc2)nc1NCc1ccccc1,-15.5,–
COc1cc(OC)cc(-c2nc3nc(C)c(CCC(=O)Nc4ccccc4)c(C)n3n2)c1,1.43,–
Cc1ccccc1-c1nc(SCC(=O)N(C)c2ccccc2)c2c(=O)n(C)c(=O)n(C)c2n1,-3.06,–
Cc1cccc(-n2c(Cc3cc(=O)[nH]c(=O)[nH]3)nnc2SC(C)C)c1,-0.177,–
COc1ccc(CNC(=O)c2cc3cccc(OC)c3oc2=O)cc1,1.19,–
O=C(Nc1ccon1)c1cccc(Cl)c1,3.05,–
CC(C)n1ncc2c(C(=O)NCc3ccccc3CN(C)C)cc(C3CC3)nc21,-2.31,–
Cc1cccc(N2CCN(C(=O)c3oc(=O)c4ccccc4c3-c3ccccc3)CC2)c1C,-0.455,–
CCc1cc2c(cc3c(=O)n(CC(=O)NCCc4ccc(OC)c(OC)c4)ncn32)s1,-4.14,–
CCOC(=O)c1cnc(SCC(=O)Nc2cccc(OC)c2)nc1N,-2.7,–
CCOc1ccc(C(=O)Nc2cccc(-c3ccc4nncn4n3)c2)cc1,–,8.49 µM (active)
CCOC(=O)c1c(NC(=O)Cc2coc3ccc(CC)cc23)sc2c1CCC2,3.62,–
Cc1ccc(C)c(N2C(=O)N(Cc3c(F)cccc3Cl)c3ccccc3S2(=O)=O)c1,1.18,–
Cc1nc(Cl)cc(N/N=C/c2ccccc2)n1,–,16.9 µM (active)
CCCCOC(=O)Nc1nnc(CC(=O)NCc2ccccc2)s1,0.516,–
CCOc1ccc(CCNC(=O)c2ccc3c(c2)sc2nc(-c4ccc(F)cc4)cn23)cc1OCC,-8.52,–
Cc1ccc(C2Nc3cccc4cccc(c34)N2)cc1,–,10.7 µM (active)
COc1ccc(Nc2cc(=O)oc3ccccc23)cc1,1.53,–
CN1CCN(c2ccc(NC(=O)c3cc(Cl)c4c(c3)OCCO4)cc2)CC1,–,10.7 µM (active)
Cc1cc(C)cc(N(CC(=O)NC2CCCC2)C(=O)CCC(=O)Nc2cc(C)on2)c1,-0.831,–
O=C(Nc1ccnc(-c2ccncc2)n1)c1cccs1,-1.5,–
Cc1cc(C)cc(NC(=O)NC2CCCCCCC2)c1,–,10.7 µM (active)

Compound,"activity change, negative = inhibition [%]",Potency
COCCCN(C(=S)Nc1c(C)cc(C)cc1C)C(C)c1ccncc1 (configuration not stated),0.293,–
COc1ccc2c(CNCCc3ccccc3C)c(C(=O)O)n(Cc3ccccc3C)c2c1,-6.19,–
Cc1c(CCNC(=O)c2ccc(C(F)(F)F)cc2)sc2nc(-c3ccc(F)cc3)nn12,-0.0826,–
Cc1oc2ncnc(N3CCOCC3)c2c1C(=O)NCCc1ccccc1,-1.45,–
COc1ccc(C2NC(=O)N(C)C3=C2C(=O)N(c2ccc(C(=O)O)cc2)C3)cc1 (configuration not stated),-6.88,–
COCCn1c(SCC(=O)Nc2ccc3c(c2)CCC3)nc2ccccc2c1=O,3.78,–
COC(=O)c1cc(NC(=O)CCc2c(C)nc3c4c(C)cc(C)nc4nn3c2C)cc(C(=O)OC)c1,-4.62,–
CCOc1ccccc1N(CC)C(=O)Nc1cn(C)c(=O)c2ccccc12,-0.457,–
O=C(CCCCCNC(=O)c1ccccc1)N/N=C/c1ccccc1,0.301,–
Fc1ccc(CN2CCc3nc(Nc4ccccc4)ncc3C2)cc1F,-10.5,–
O=C(/C=C/c1cccs1)NCc1cccnc1,-0.859,–
COc1ccc(OCc2cc(C(=O)NCC3(C)COC3)no2)c(Cl)c1,–,19 µM (active)
C=CCn1c(SCc2ccc(C(=O)NCCO)cc2)nc2ccccc2c1=O,-0.552,–
COCCNc1nnc(SCC(=O)NNC(=O)c2ccco2)s1,3.77,–
Cc1ccc(NC(=O)c2cccs2)cc1S(=O)(=O)N(C)C,–,15.1 µM (active)
ClC1(Cl)CC1CSc1ncn[nH]1 (configuration not stated),-2.98,–
CCCCCCn1nnc2sc(-c3ccccc3)cc2c1=O,-2.55,–
O=C(Nc1ccc(N2CCOCC2)cc1)c1ccc2c(c1)OCO2,–,10.7 µM (active)
Cc1ccc(-c2cc(C(F)(F)F)c(C#N)c(SCC(=O)Nc3ccccc3)n2)cc1,-0.837,–
CCOc1ccc(/C=C(\C#N)c2nc3ccccc3c(=O)[nH]2)cc1OC,-4.72,–
Cc1cccc(NC(c2cccc(F)c2)c2ccc3ccc(C)nc3c2O)n1 (configuration not stated),-0.966,–
